From PubChem BioAssay
This excerpt belongs to a sample that is enriched for hits.
AmpC inh no detg = inhibitors of E. coli AmpC beta-lactamase without detergent. P00811. AmpC nitrocefin hydrolysis, absorbance 480 nm, 0.0001% Triton. Potency, µM (doses to about 57.1 µM), most hits filed as inhibitors. actives 0.52% (n = 330,000); note: nearly all actives have a fitted effect of over 20% in size
Target sequence (P00811 whole entry, looked up): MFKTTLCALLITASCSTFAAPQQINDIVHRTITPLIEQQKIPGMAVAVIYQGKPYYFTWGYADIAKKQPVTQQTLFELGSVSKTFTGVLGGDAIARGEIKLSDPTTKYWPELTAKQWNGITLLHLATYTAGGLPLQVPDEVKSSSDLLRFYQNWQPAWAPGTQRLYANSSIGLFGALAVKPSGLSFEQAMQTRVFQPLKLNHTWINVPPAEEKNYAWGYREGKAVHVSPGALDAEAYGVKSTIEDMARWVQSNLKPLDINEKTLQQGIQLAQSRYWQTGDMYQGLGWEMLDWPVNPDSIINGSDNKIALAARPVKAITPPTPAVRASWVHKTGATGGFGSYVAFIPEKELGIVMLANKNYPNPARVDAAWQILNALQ
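20 mM phosphate pH 7.0 + 0.01% (detergent screen) or 0.0001% Triton X-100; 5.3 nM AmpC reagent; cpd preinc 15 min RT; nitrocefin (800 uM stock) to start; A480 q20 s × 4 min; Activity was normalised to no-enzyme and no-compound control wells.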
AMA1-RON2 inh = inhibitors of Plasmodium falciparum AMA1-RON2 interaction; AlphaScreen AMA1-biotinylated RON2 peptide binding; Potency, µM (highest dose often 58.2 µM), most hits filed as inhibitors; actives 0.2% (n = 360,000); AID 720542; note: nearly all actives have a fitted effect of over 45% in size
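AMA1 (3D7) with his tag at 25 nM final met compounds first, then biotinylated RON2 peptide at 25 nM; detection used donor plus acceptor beads, 10 µg/mL apiece, read by AlphaScreen after 30 min at room temperature.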
Shiga toxin inh = blocks Shiga toxin action in Vero cells. Vero cells, Shiga toxin protein synthesis inhibition reporter. actives 9.2% (n = 290,000). inhibition, % at 38.7 µM; in the data active = inhibition mostly above about 28%, no sharp cut-off; inactive = mostly below about 43%
Cycloheximide cs = counter-screen for Shiga toxin inhibitors: cycloheximide protein synthesis inhibition. cell reporter, cycloheximide protein synthesis inhibition counterscreen. max response, %. actives 12% (n = 300,000). AID 2314; in the data active = max response mostly above about 13%, no sharp cut-off; inactive = mostly below about 14%; note: read at 38.3 µM for the half of the compounds with a filed dose
SARS PLP yeast = inhibitors of SARS-CoV papain-like protease in yeast; S. cerevisiae expressing SARS-CoV PLpro, growth rescue; Potency, µM (doses to about 32.9 µM), most hits filed as activators; actives 0.19% (n = 330,000); AID 485353; calls by dose curve; note: nearly all actives have a fitted effect of over 55% in size
AmpC inh detg = inhibitors of E. coli AmpC beta-lactamase with detergent | AmpC hydrolysis of nitrocefin, absorbance 480 nm, 0.01% Triton | Potency, µM (series often up to 114 µM), hits mostly inhibitors | AID 485294 | actives 0.041% (n = 370,000); note: nearly all actives have a fitted effect of over 25% in size
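AmpC (5.3 nM in the dispensed reagent) in 20 mM phosphate pH 7.0 with 0.01% (detergent screen) or 0.0001% Triton X-100 was preincubated with compounds for 15 min at room temperature. Nitrocefin was then added from an 800 uM solution, and hydrolysis was followed at 480 nm.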
A number is an active result; - = inactive; ? = inconclusive; . = no result shown; [ ] = dose if it differs, or a comment. Unless noted, calls come from the whole dose curve; as a rule, active = well fitted curve in the direction sought with a large enough effect; inconclusive = small, poorly fitted or top-dose-only effect, or another doubt; inactive = no such curve, though single readings can be large; an effect the other way counts as inactive or inconclusive.

SMILES	AmpC inh no detg	AMA1-RON2 inh	Shiga toxin inh	Cycloheximide cs	SARS PLP yeast	AmpC inh detg
CC(C)(C)NC(=O)C1(C)CCC(=O)N1CCCn1ccnc1 (configuration not stated)	.	-	.	.	.	.
CN(CC(=O)Nc1ccc(Cl)cc1)C(=O)c1cc(-c2cccs2)nn1-c1ccccc1	-	-	.	.	.	-
COc1ccc(CCc2ccc3cc(OC)ccc3n2)cc1	.	-	.	.	.	.
Cc1ccc(NC(=O)c2cnn(-c3ccccc3)c2C)c(C)c1	-	-	-	38	-	?
OCc1nc2ccccc2n1CCCc1ccccc1	.	-	.	.	.	.
COCCNC(=O)CN(C(=O)CCC(=O)Nc1ccccn1)c1ccc(C)cc1	-	-	-	-	-	?
COc1cccc(-c2nnc(NC(=O)c3ccccc3Br)o2)c1	-	-	65.9	35.3	-	-
COc1cccc2sc3ccc(NCc4ccc5c(c4)OCO5)cc3c(=O)c12	-	-	-	19	-	-
O=C(NC(Cc1ccccc1)c1ccc2c(c1)OCCCO2)c1ccccc1F (configuration not stated)	-	-	-	-	-	-
CC(=O)Nc1nc(-c2ccc3c(c2)CC(C)N3C(=O)C2CC2)c(C)s1 (configuration not stated)	-	-	65	20	-	-
O=[N+]([O-])c1cc(/C=N\O)ccc1Oc1ccc(F)cc1	-	-	-	27	-	-
CN1C(=C2C(=O)OC(C)(C)OC2=O)Sc2ccccc21	-	-	117.2	44.1	-	-
Cc1cc(OCc2cc(C(=O)N(C)CCc3cnn(C)c3)no2)cc(C)c1Cl	-	-	70	39	-	-
COc1ccccc1C(=O)n1nc(-c2ccccc2)nc1NCc1ccc(Cl)cc1	.	.	.	.	.	-
CCOC(=O)N1CCN(C(=O)CN(c2ccc(OCC)cc2)S(C)(=O)=O)CC1	-	-	-	-	-	-
O=C(N/N=C/c1ccc2ncccc2c1)c1ccco1	-	-	-	-	-	-
CSc1ccccc1OCc1cc(C(=O)NCCCc2ccccc2)no1	-	-	-	-	-	-
COc1ccc(N(Cc2ccccc2)C(=O)OC(C)(C)C)c(C(=O)N(C)OC)c1	-	-	.	.	-	.
CC1CCC/C(=C\Nc2ccccc2C(=O)O)C1=O (configuration not stated)	-	-	-	-	-	-
COc1cc(/C=N/NC(=O)c2cccs2)ccc1O	-	-	97	52	-	-
C/C(=N\NC(=O)c1n[nH]c2c1CCC2)c1cccs1	-	-	-	-	-	-
COc1ccc(N=c2oc3ccc(OC)cc3cc2-c2nc3ccccc3[nH]2)cc1	.	-	162	28	.	-
O=C(CSc1nnc2ccccn12)NC(=O)c1ccccc1	-	-	.	.	-	-
COC(=O)c1ccc(C(=S)N2CCOCC2)cc1	-	-	-	-	-	-
CCCCCC(=O)N/N=C(\C)c1ccc(NC(=O)c2ccco2)cc1	-	-	81	30	-	?
SMILES	AmpC inh no detg	AMA1-RON2 inh	Shiga toxin inh	Cycloheximide cs	SARS PLP yeast	AmpC inh detg
COc1ccc(-c2noc(N3CCC(C(=O)NCc4ccccc4Cl)CC3)n2)cc1	-	-	-	-	-	-
O=C(c1ccccc1)c1c[nH]c(C(=O)NCCCN2CCOCC2)c1	-	-	-	-	-	-
Cc1ccnc(-n2c(C)nc3ccccc3c2=O)c1	-	-	-	12	-	-
CSc1ccc(CCNC(=O)CCCn2nc(C)c3sc4ccccc4c3c2=O)cc1	.	.	.	.	.	-
Cc1cccc(NC(=O)c2cc(=O)c3ccccc3o2)n1	-	-	-	24	-	-
COc1ccc(CNC(=O)CN(C)Cc2ccc(SC)cc2)cc1	-	-	-	-	-	-
Cc1ccc(NC(=S)NC(=O)C2CCC2)cc1C	-	-	101	53	-	?
COc1ccc(S(=O)(=O)N2CCN(C(=O)c3sccc3-c3ccccc3)CC2)cc1	-	-	.	.	-	-
CCOC(=O)C(=N/O)/C(C)=N/NC(C)=O	-	-	-	-	-	-
O=C(C=Cc1cccc(O)c1)c1ccccc1O	.	-	.	.	.	.
CCOc1cc(NS(=O)(=O)CC)c(OCC)cc1NC(=O)c1ccco1	-	-	-	-	-	?
Clc1cccc(-c2ccc3ncnc(NCc4cccs4)c3c2)c1	-	.	.	.	-	?
O=C(COC(=O)CNC(=O)C1CCCCC1)Nc1ccc(Br)cc1Br	-	-	.	.	-	-
Cc1ccc(S(=O)(=O)CCC(=O)N(C)C2CCCCC2)cc1	-	-	-	13.3	-	-
COc1cc(Cl)ccc1OCc1cc(C(=O)N(C)CCc2cnn(C)c2)no1	-	-	115	64	-	-
Cc1ccccc1-c1nnc(Cc2ccccc2)o1	-	-	138	41	-	-
COc1ccc(C2C3C=CCC(c4cccc(/C=C/c5ccccc5)c4)C3C(=O)N2Cc2ccccc2)cc1Cl (configuration not stated)	.	.	36	36	.	.
Cc1cccc2nc(COc3ccc(Cl)c4cccnc34)cn12	-	-	102.1	32.5	-	-
COc1ccc(NC(=O)c2cccc(NC(=O)C(C)C)c2)c([N+](=O)[O-])c1	-	-[11.6 µM]	22.4	22.3	-	-
CCCCN(C)S(=O)(=O)c1ccc(C(=O)Nc2ccc(-c3nc4ccc(C)cc4s3)cc2)cc1	.	.	.	.	.	-
COc1ccc(-c2noc(N3CCC(C(=O)N(C)c4ccccc4)CC3)n2)cc1	-	-	-	8.2	-	-
O=C(Nc1nc2c(s1)CCCC2)c1ccc(Br)o1	-	-	73	23	-	-
Cc1nc(C)c(-c2csc(Nc3ccc(O)cc3C)n2)s1	-	-	-	-	-	-
CC(=O)Nc1ccc(NC(=S)NC(=O)C2CC2)cc1	-	-	64	25	-	?
C/C(Cn1ncc(N2CCOCC2)c(Cl)c1=O)=N\O	-	-	-	-	-	?
O=C(Cc1ccccc1[N+](=O)[O-])NCc1ccccc1Cl	-	-	95	55	-	-
O=c1oc2ccc(F)cc2c2c1C1O[C@](c3ccsc3)(Cc3c1ccc1ccccc31)O2	?	.	-	-	-[6.58 µM]	-[22.9 µM]
Cc1ccc(NC(=O)CSc2ncc(-c3ccccc3)n2C(=O)c2ccccc2)cc1	-	-	100.4	27.8	-	-
Cc1cc(C(=O)Nc2ccccc2)oc1C	-	-	120.9	38.7	-	-
